In PubChem BioAssay AID488849 (National Center for Advancing Translational Sciences (NCATS), 2010):
Where “and” joins values, the source holds several entries; their conditions need not be identical. Identical values can stand only once. Results filed as inconclusive are left out. Calls of active or inactive are those of the source. Calls follow the shape of the dose curve; as a rule, active = well fitted activation curve with a large enough effect; inconclusive = small, poorly fitted or top-dose-only effect; inactive = flat fitted curve, though single readings scatter.

target: Lysosomal acid glucosylceramidase (Homo sapiens) (UniProt P04062); experiment: qHTS Assay for Inhibitors and Activators of N370S glucocerebrosidase as a Potential Chaperone Treatment of Gaucher Disease: Activity in Non-Mutant Spleen Confirmation for Probe SAR; details: human spleen homogenate, 4-MU-beta-glucoside fluorescence; series mostly up to 57.5 µM
Description: NIH Chemical Genomics Center [NCGC] NIH Molecular Libraries Probe Production Centers Network [MLPCN] MLPCN Grant: MH086442-01 Assay Submitter (PI): Wei Zheng Glucocerebrosidase (GC) catalyzes the hydrolysis of beta-glucocerebroside to glucose and ceramide in lysosomes. Mutations in the glucocerebrosidase gene result in Gaucher disease, an autosomal recessive lysosomal storage disorder. Many of the mutations encountered in patients with Gaucher disease are missense alterations that may cause misfolding, decreased stability and/or mistrafficking of this lysosomal protein. […] These inhibitors include iminosugar analogs and three non-iminosugar inhibitors identified from a previous HTS of 62,000 compounds with the wild type recombinant enzyme. However, the enhancement of enzyme activity by the chaperone action of an enzyme inhibitor must be balanced against the direct inhibition of the enzyme. An enzyme activator could also function as a chaperone by binding to the enzyme and helping to correct its misfolding and mistrafficking. While activators for GC have not yet been identified, they may have better therapeutic potential than inhibitors. Therefore the discovery and development of chemical activators may provide a new strategy for the chaperone therapy. We have optimized a new assay using N370S mutant GC derived from the spleen of a Gaucher patient. […] In addition, the MLPCN compound library has expanded, which increases the chance of finding new and better probes. This confirmation assay tests for compound activity in spleen homogenate containing wildtype enzyme.
NCGC Assay Protocol Summary: This is a fluorogenic enzyme assay with 4-methylumbelliferyl-beta-D-glucopyranoside as the substrate and wildtype glucocerebrosidase from human spleen homogenate as the enzyme preparation. Upon the hydrolysis of this fluorogenic substrate, the resulting product, […] which can be detected by a standard fluorescence plate reader. Data were normalized to the controls for basal activity (without enzyme) and 100% activity (with enzyme). The AC50 values were determined from concentration-response data modeled with the standard Hill equation. Assay buffer: 50 mM citric acid (titrated with potassium phosphate to pH 5.0), 100 mM potassium chloride, 10 mM sodium chloride, 1 mM magnesium chloride, 0.01% Tween-20. 1536-well assay protocol: (1) Add 2 ul/well of spleen homogenate (27 ug final) (2) Add 23 nL compounds in DMSO solution. The final titration was 0.5 nM to 58 uM. (3) Add 2 ul of substrate (1 mM final) (4) Incubate at 37C for 40 min. (5) Add 2 ul stop solution (1M NaOH and 1M Glycine mixture, pH 10) (6) Detect the assay plate in a ViewLux plate reader (PerkinElmer) with Ex=365 nm and Em=440nm. Keywords: Glucocerebrosidase, beta-glucosidase, Gaucher Disease, pharmacological chaperone, chaperone therapy, high throughput screening, glucocerebrosidase inhibitor, MLSMR, MLSCN, NIH Roadmap, qHTS and NCGC

Chain of Lysosomal acid glucosylceramidase (Homo sapiens) (P04062 whole entry, looked up): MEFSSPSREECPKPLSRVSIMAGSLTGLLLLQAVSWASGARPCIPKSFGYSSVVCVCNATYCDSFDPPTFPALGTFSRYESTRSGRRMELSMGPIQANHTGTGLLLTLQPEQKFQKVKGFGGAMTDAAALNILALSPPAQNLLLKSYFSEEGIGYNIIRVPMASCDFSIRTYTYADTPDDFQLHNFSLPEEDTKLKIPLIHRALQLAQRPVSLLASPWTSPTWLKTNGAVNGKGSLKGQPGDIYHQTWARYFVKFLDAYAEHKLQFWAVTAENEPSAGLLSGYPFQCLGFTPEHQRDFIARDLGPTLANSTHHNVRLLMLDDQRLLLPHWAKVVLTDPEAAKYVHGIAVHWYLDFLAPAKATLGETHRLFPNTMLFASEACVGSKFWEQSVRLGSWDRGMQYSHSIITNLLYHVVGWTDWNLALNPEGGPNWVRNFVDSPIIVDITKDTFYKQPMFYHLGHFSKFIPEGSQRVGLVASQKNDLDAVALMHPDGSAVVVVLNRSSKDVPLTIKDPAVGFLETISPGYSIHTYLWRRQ

Potency, inactive:
Cc1cc(C)n2ncc(C(=O)Nc3ccc(S(C)(=O)=O)cc3)c2n1
COc1ccc(NC(=O)c2cnn3c(C)cc(C)nc23)cc1OC
Cc1cc(C)n2ncc(C(=O)Nc3ccncc3)c2n1
Cc1cc(C)n2ncc(C(=O)Nc3cccc(C#N)c3)c2n1
CNC(=O)c1cnn2c(C)cc(C)nc12
Cc1cc(C)n2ncc(C(=O)NC(C)C)c2n1
CC(=O)Nc1ccc(NC(=O)c2cnn3c(C)cc(C)nc23)cc1
CC(=O)Nc1ccccc1NC(=O)c1cnn2c(C)cc(C)nc12
Cc1cc(C)n2ncc(C(=O)N3CCCC3)c2n1

Potency, active:
Cc1cc(C)n2ncc(C(=O)Nc3ccc(Br)cc3)c2n1 2.06 µM
Cc1cc(C)n2ncc(C(=O)Nc3ccc4c(c3)OCO4)c2n1 13 µM
Cc1ccc(NC(=O)c2cnn3c(C)cc(C)nc23)cc1 3.26 µM
Cc1cc(C)n2ncc(C(=O)Nc3ccc(C(F)(F)F)cc3)c2n1 1.46 µM
Cc1cc(C)n2ncc(C(=O)Nc3ccc(C)c(C)c3)c2n1 4.11 µM
C#Cc1ccc(NC(=O)c2cnn3c(C)cc(C)nc23)cc1 0.41 µM
CCc1ccc(NC(=O)c2cnn3c(C)cc(C)nc23)cc1 2.91 µM
Cc1cc(C)n2ncc(C(=O)Nc3ccc4c(c3)OCCO4)c2n1 13 µM
Cc1ccc(NC(=O)c2cnn3c(C)cc(C)nc23)c(C)c1 8.19 µM
Cc1cccc(NC(=O)c2cnn3c(C)cc(C)nc23)c1 8.19 µM
O=C(Nc1ccccc1Sc1ccccc1)c1cnn2c1NC(=C1CC1)C=C2C(F)F 4.61 µM
Cc1cc(C)n2ncc(C(=O)NC3CCC(C(C)(C)C)CC3)c2n1 (stereo not drawn) 11.6 µM and 2.06 µM
Cc1cc(C)n2ncc(C(=O)Nc3ccc4c(c3)CCC4)c2n1 2.91 µM
COc1ccc(NC(=O)c2cnn3c(C)cc(C)nc23)cc1 20.6 µM
